Experimental data reported in PubChem BioAssay (NCATS).
Results filed as inconclusive are left out. Entries that show only a call come without a potency. Calls of active or inactive are those of the source. The call rests on the fitted dose curve; in most records, active means well fitted inhibition curve with a large enough effect; inconclusive means small, poorly fitted or top-dose-only effect; inactive means no such curve, though single readings can be large or run the other way.

Experiment: NS1 protein of Zika virus - qHTS assay to identify small molecule inhibitors in human HEK 293 cells (AID 1347053); further: nearly all actives have a fitted effect of over 55% in size
Conditions: HEK293 ZIKV MR766 infection, NS1 TR-FRET, 24 h; series mostly up to 46.1 µM
Source text: National Center for Advancing Translational Sciences [NCATS]
Johns Hopkins University School of Medicine
The non-structural 1 (NS1) protein of zika virus is known to associate with the viral replication complex. This cell-based TR-FRET ZIKV NS-1 assay measures the increased NS-1 protein in human HEK 293 cells after a 24-hour Zika virus infection by a TR-FRET assay readout. A decrease in the Time-resolved fluorescence energy transfer (TR-FRET) signal in this assay by small molecule treatment indicates an inhibitory effect of the small molecule on the expression of Zika virus NS1 correlating with Zika virus replication.
HEK 293 cells were cultured in EMEM (ATCC, Cat. # 30-2003) medium with 10% fetal bovine serum (GE healthcare Life Sciences, Cat. # SH30071.03), and 1% Pen/Strep (Gibco, Cat. # 15140-122). Cells were seeded in the assay plate and incubated at 37 C with 5% CO2 for 20 hours. Compounds were added to cells and incubated for one hour before addition of ZIKV MR766 strain solution to cells (MOI = 0.5). After an incubation at 37 C for 24 hours, the reagent mixture of TR-FRET ZIKV NS1 assay using two anti-ZIKV NS1 antibodies was added to assay plates. The TR-FRET signals in assay plates were measured using an Envision plate reader (PerkinElmer). Data were normalized by using the cell-containing wells without ZIKV as a negative control (0% NS-1) and wells containing ZIKV infected cells as a positive control (100% NS-1 level).

Compound	Potency
CC(C)OC(=O)c1cc(C(=O)OC(C)C)cc([N+](=O)[O-])c1	inactive
CC(C)CC(NP(=O)(O)O[C@@H]1O[C@@H](C)[C@H](O)[C@@H](O)[C@H]1O)C(=O)NC(Cc1c[nH]c2ccccc12)C(=O)O (stereo not given in full)	inactive
NS(=O)(=O)c1ccc(-n2nc(C(F)(F)F)cc2-c2ccc(Cl)cc2)cc1	inactive
COc1ccccc1CNCCCCCCNCCCCCCCCNCCCCCCNCc1ccccc1OC	inactive
COCCOc1cc2ncnc(Cl)c2cc1OCCOC	inactive
CCC(CO)Nc1nc(NCc2ccccc2)c2ncn(C(C)C)c2n1 (stereo not given)	inactive
Nc1ccc([N+](=O)[O-])cc1O	inactive
Cn1ncc(S(=O)(=O)Cc2ccccc2)c(Br)c1=O	inactive
O=C1NC(O)=NC1(c1ccccc1)c1ccccc1	inactive
NO	inactive
N[C@@H](CC(=O)O)C(=O)O	inactive
Fc1cccc(/C=N/N=C/c2cccc(F)c2)c1	inactive
O=C1NCc2c1c1c3ccccc3[nH]c1c1[nH]c3ccccc3c21	inactive
CN1CCc2ccccc2Cc2[nH]c3ccccc3c2CC1	inactive
CCCCCCOc1ccccc1C(N)=O	inactive
Nc1ncnc2c1ncn2[C@@H]1O[C@H](COP(=O)(O)CP(=O)(O)OP(=O)(O)O)[C@@H](O)[C@H]1O	inactive
CCCCN(CC)c1nc(C)nc2c1c(C)cn2-c1c(C)cc(C)cc1C	inactive
CC(C)(NS(=O)(=O)c1ccc(Oc2ccc(F)cc2)cc1)C(=O)NO	inactive
Clc1ccc(N2CCN(Cc3cc4ccccn4n3)CC2)cc1	inactive
Nc1nc2ccc([N+](=O)[O-])cc2s1	inactive

Compound	Potency
CN(C)c1ccc(/C=C2\C(=O)Nc3ccccc32)cc1	inactive
Clc1ccccc1-c1nc(-c2ccncc2)no1	inactive
O=C(O)c1cc(=O)c2ccccc2[nH]1	inactive
Cn1cc(C2=C(c3ccc(Cl)cc3Cl)C(=O)NC2=O)c2ccccc21	inactive
COc1cc(NC(C)CCCN)c2ncccc2c1 (stereo not given)	inactive
NCCO	inactive
O=C(O)CCCC[C@@H]1CCSS1	inactive
NC(=O)C(=O)O	inactive
COc1cc(SC)ccc1C(=O)N1CCC(Cc2ccccc2)CC1	inactive
Cc1c(C(=O)O)c(O)cc2c1C(=O)c1c(O)c([C@@H]3O[C@H](CO)[C@@H](O)[C@H](O)[C@H]3O)c(O)c(O)c1C2=O	inactive
COC(=O)C1=C(C)NC(C)=C(C(=O)OCC(C)=O)C1c1ccccc1[N+](=O)[O-] (stereo not given)	inactive
CN(C)C(N)=NCCC[C@H](N)C(=O)O	inactive
O=C1NC(=O)/C(=C/c2ccc3nccnc3c2)S1	inactive
N#C/C(=C\c1ccc(O)c(O)c1)C(=O)c1ccc(O)c(O)c1	inactive
O=C(O)c1cc([N+](=O)[O-])ccc1NCCCc1ccccc1	inactive
C#CC1(O)CC[C@H]2[C@@H]3CCC4=CCCC[C@@H]4[C@H]3CC[C@@]21C (stereo not given in full)	inactive
C[N+](C)(C)CCOP(=O)(O)OP(=O)([O-])OC[C@H]1O[C@@H](n2ccc(N)nc2=O)[C@H](O)[C@@H]1O	inactive
CN=c1nc(-c2ccccc2)n(-c2ccccc2)s1	inactive
NC(CCCP(=O)(O)O)C(=O)O (stereo not given)	inactive
Nc1nc2ccc(Cl)cc2n2c(-c3ccccc3)nnc12	inactive
